Data as given in PubChem BioAssay (Tox21).
Results filed as inconclusive are left out. Entries that show only a call come without a potency. Some structures have more than one record in an assay (separate samples or runs), and their calls can disagree. Calls of active or inactive are those of the source. Unless noted, calls follow the shape of the dose curve; as a rule, active = well fitted curve in the direction sought with a large enough effect in the repeat runs; inconclusive = weak or mixed curves; inactive = no such curve, though single readings can be large; an effect the other way counts as inactive or inconclusive.

Columns and labels:
[1] = qHTS assay to identify small molecule agonists of the sonic hedgehog signaling (Shh) pathway (AID 1259368; calls by dose curve;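 also: NIH/3T3-derived 3T3Gli1-Luc cells carrying a stable Gli1-driven firefly luciferase reporter; series mostly up to about 92 µM; nearly all actives have a fitted effect of over 15% in size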)
Outline: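 Read-out: firefly luciferase luminescence from a Gli1 response element reporter stably integrated in NIH/3T3-derived 3T3Gli1-Luc cells, measured 30 min at room temperature after reagent addition. Compound exposure lasted 24 hr at 37 C, 5% CO2.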

[2] = qHTS assay to identify small molecule antagonists of the sonic hedgehog signaling (Shh) pathway (AID 1259369; calls by dose curve; also: nearly all actives have a fitted effect of over 45% in size)
Outline: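 Luminescence readout: firefly Luc under Gli1 response element in 3T3Gli1-Luc cells (NIH/3T3 clone). Antagonist mode, stimulation by conditioned medium; compound exposure 24hr at 37 C, 5% CO2.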

[3] = target: Estrogen receptor beta (Homo sapiens) (UniProt Q92731); assay: qHTS assay to identify small molecule agonists of the estrogen receptor beta (ER-beta) signaling pathway (AID 1259377; active = well fitted activation curve with a large enough effect in the signal ratio in the repeat runs, not every such curve was filed as active; the % refers to the signal ratio)
Chain of Estrogen receptor beta (Homo sapiens) (Q92731 whole entry, looked up): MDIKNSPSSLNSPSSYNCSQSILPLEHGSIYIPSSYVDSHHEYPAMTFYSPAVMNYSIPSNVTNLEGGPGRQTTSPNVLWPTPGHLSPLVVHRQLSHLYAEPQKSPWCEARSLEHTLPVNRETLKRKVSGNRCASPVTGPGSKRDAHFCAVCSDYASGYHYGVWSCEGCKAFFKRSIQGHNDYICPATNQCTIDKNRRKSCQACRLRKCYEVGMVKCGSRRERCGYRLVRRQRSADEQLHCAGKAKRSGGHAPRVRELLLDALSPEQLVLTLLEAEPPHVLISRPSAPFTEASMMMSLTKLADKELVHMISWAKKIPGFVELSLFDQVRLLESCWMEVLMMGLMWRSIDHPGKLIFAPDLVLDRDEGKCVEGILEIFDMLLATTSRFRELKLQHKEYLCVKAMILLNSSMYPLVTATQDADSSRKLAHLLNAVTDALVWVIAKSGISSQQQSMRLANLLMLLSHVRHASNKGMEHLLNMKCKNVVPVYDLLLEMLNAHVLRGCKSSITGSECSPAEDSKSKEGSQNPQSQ
Outline: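 Read-out: beta-lactamase FRET fluorescence. Cell line: ER-beta-UAS-bla HEK293T in 2% charcoal-stripped FBS. Exposure: 16 hr at 37C. Substrate step: 2 h at room temperature.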

[4] = target: Estrogen receptor beta (Homo sapiens) (UniProt Q92731); assay: qHTS assay to identify small molecule antagonists of the estrogen receptor beta (ER-beta) signaling pathway (AID 1259378; active = well fitted inhibition curve with a large enough effect in the signal ratio in the repeat runs, not every such curve was filed as active; the % refers to the signal ratio; also: potency is read from the fitted curve at half-maximal effect)
Outline: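 ER-beta-UAS-bla HEK293T cells in 2% charcoal-stripped FBS medium treated with compound plus 1nM final 17-beta-estradiol for 16 hr at 37C. Beta-lactamase reporter read by FRET substrate fluorescence after 2 hours at room temperature.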

[5] = qHTS assay to identify small molecule agonists of the androgen receptor (AR) signaling pathway in the presence of an antagonist - cell viability counter screen (AID 1259379);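 also: MDA-kb2 human breast cancer cells carrying an MMTV luciferase reporter; series mostly up to about 92 µM; nearly all actives have a fitted effect of over 25% in size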
Outline: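 Viability counter screen: CellTiter-Fluor fluorescence, measured in the same wells as the luciferase read-out. MDA-kb2 cells, 3,000/well, with nilutamide at 3.0uM final and compounds at 15 concentrations, 16 hr at 37C, 0% CO2.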

[6] = qHTS assay to identify small molecule agonists of the estrogen receptor beta (ER-beta) signaling pathway - cell viability counter screen (AID 1259380); also: nearly all actives have a fitted effect of over 30% in size
Outline: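 Luminescence read-out (CellTiter-Glo, 30 min, room temp) taken in the same wells as the beta-lactamase reporter assay; ER-beta-UAS-bla HEK293T cells exposed to DMSO-dissolved compounds for 16 hr at 37C in 2% charcoal-stripped FBS medium.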

[7] = qHTS assay to identify small molecule antagonists of the estrogen receptor beta (ER-beta) signaling pathway - cell viability counter screen (AID 1259382); also: series mostly up to about 92 µM; nearly all actives have a fitted effect of over 55% in size
Outline: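 Luminescent ATP read-out (CellTiter-Glo, 30 min, RT) taken in the same wells as the bla reporter assay. HEK293T ER-beta-UAS-bla cells in 2% charcoal-stripped FBS were exposed to compounds with 1nM E2 for 16 hr at 37C.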

[8] = qHTS assay to identify small molecule agonists or antagonists of the thyroid stimulating hormone receptor (TSHR) signaling pathway - wild type cell line counter screen (AID 1259384; calls by dose curve)
Outline: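 Wild-type Hek293 cells, 800/well, 18 h at 37C, then compound with Ro20-1724 for 30 min RT. cAMP by HTRF (cAMP-d2/anti-cAMP cryptate), 1 h RT, fluorescence read. 15 concentrations, triplicates.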

[9] = target: Thyrotropin receptor (Homo sapiens) (UniProt P16473); assay: qHTS assay to identify small molecule antagonists of the thyroid stimulating hormone receptor (TSHR) signaling pathway (AID 1259385; calls by dose curve; also: nearly all actives have a fitted effect of over 20% in size)
Chain of Thyrotropin receptor (Homo sapiens) (P16473 whole entry, looked up): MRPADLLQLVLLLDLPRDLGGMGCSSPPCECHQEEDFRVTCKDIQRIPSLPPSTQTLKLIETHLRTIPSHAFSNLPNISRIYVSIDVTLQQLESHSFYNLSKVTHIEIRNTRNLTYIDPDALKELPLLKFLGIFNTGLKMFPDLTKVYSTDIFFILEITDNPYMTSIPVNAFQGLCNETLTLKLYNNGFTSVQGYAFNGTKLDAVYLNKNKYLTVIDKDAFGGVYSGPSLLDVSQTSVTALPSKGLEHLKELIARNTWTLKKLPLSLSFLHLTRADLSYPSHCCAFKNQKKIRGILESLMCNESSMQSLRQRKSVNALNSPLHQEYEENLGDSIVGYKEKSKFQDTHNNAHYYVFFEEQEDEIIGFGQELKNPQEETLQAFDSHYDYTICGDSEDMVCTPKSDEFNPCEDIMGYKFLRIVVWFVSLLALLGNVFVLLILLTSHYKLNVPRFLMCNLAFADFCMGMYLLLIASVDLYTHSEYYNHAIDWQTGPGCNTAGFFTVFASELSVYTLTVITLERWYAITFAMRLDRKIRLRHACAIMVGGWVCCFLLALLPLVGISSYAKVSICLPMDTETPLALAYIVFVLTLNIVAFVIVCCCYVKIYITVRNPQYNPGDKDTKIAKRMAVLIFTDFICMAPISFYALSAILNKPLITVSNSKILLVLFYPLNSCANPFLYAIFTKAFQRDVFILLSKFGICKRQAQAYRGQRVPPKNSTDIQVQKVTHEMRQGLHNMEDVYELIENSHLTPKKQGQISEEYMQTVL
Outline: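 TSHR-HEK293 cells (800/well) plated 18 h, then compounds with Ro20-1724 and TSH at 1.5 ng/mL final, 30 min at room temperature. cAMP quantified by HTRF (cAMP-d2/anti-cAMP-cryptate, 1 h); 15 concentrations in triplicate.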

[10] = qHTS assay to identify small molecule agonists of the estrogen receptor alpha (ER-alpha) signaling pathway in the presence of an antagonist - cell viability counter screen (AID 1259386);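 also: series mostly up to about 92 µM; cells exposed to compounds for 22 h at 37 °C before the viability read; nearly all actives have a fitted effect of over 30% in size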
Outline: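 Read-out: CellTiter-Fluor fluorescence after 1hr reagent incubation, measured in the same wells as the luciferase readout. VM7Luc4E2 cells were exposed to 15 compound concentrations with 10.0nM ICI-182,780 for 22hr at 37C.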

[11] = target: Progesterone receptor (Homo sapiens) (UniProt P06401); assay: qHTS assay to identify small molecule agonists of the progesterone receptor (PR) signaling pathway (AID 1346784; calls by dose curve; also: nearly all actives have a fitted effect of over 30% in size)
Chain of Progesterone receptor (Homo sapiens) (P06401 whole entry, looked up): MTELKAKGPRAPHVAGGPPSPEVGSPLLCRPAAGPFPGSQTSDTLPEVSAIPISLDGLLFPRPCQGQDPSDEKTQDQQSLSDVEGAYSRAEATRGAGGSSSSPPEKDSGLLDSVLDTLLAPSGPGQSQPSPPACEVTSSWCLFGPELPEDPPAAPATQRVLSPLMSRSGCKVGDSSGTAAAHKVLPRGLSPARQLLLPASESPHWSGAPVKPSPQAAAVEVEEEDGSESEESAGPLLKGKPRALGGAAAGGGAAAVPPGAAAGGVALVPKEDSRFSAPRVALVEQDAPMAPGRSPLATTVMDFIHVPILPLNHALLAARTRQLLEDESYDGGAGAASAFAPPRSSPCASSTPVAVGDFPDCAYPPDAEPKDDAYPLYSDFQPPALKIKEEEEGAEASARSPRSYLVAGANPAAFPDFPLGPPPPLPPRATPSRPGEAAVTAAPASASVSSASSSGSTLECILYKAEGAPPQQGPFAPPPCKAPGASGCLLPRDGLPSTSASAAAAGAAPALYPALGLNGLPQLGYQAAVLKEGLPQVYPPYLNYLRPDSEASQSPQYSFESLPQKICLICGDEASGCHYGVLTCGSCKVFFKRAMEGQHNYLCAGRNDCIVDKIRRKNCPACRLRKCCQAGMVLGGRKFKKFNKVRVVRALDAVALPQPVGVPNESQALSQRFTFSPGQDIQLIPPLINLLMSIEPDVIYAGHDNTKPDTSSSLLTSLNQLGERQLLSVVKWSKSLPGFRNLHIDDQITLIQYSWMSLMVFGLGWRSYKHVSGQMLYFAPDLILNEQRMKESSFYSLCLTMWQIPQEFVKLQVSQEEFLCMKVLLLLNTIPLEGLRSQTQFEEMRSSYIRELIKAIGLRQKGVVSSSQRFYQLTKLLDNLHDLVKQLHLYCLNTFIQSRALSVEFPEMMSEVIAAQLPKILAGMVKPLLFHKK
Outline: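 Compounds were tested for PR agonism in HEK 293T cells bearing a beta-lactamase gene under UAS control. Treatment lasted 16 hr at 37C; signal came from fluorescence of a FRET substrate.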

[12] = target: Progesterone receptor (Homo sapiens) (UniProt P06401); assay: qHTS assay to identify small molecule antagonists of the progesterone receptor (PR) signaling pathway (AID 1346795; active = well fitted inhibition curve with a large enough effect in the signal ratio in the repeat runs, not every such curve was filed as active; the % refers to the signal ratio)
Outline: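 In HEK293T cells bearing the PR-UAS-bla reporter, compound effects on promegestone-driven (1 nM) beta-lactamase expression are assessed after 16 hr using a fluorescent FRET substrate incubated 2 hr at room temperature.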

[13] = qHTS assay to identify small molecule agonists of the progesterone receptor (PR) signaling pathway - cell viability counter screen (AID 1346799; calls by dose curve; also: nearly all actives have a fitted effect of over 45% in size)
Outline: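 Here, 3,000 PR-UAS-bla HEK293T cells per well were treated with compounds for 16 hr after a 6 hr preincubation at 37C and 5% CO2; cell viability is the CellTiter-Glo luminescence signal.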

[14] = qHTS assay to identify small molecule agonists of the TGF-beta/Smad signaling pathway - cell viability counter screen (AID 1346829); also: top concentration of the series differs between compounds; nearly all actives have a fitted effect of over 45% in size
Outline: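 HEK 293T SBE-bla line, 5 hr compound exposure at 37 C, multiplexed CellTiter-Glo viability read by luminescence.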

[15] = qHTS assay to identify small molecule agonists of the TGF-beta/Smad signaling pathway (AID 1346859; active = well fitted activation curve with a large enough effect in the signal ratio in the repeat runs, not every such curve was filed as active; the % refers to the signal ratio; also: series mostly up to about 77 µM)
Outline: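 Each well held 4,000 SBE-bla HEK 293T cells incubated overnight before compound addition; 5 hr later the cleavable FRET substrate went on for 2 hr at room temperature, and fluorescence was read at two emissions.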

[16] = target: Thyrotropin-releasing hormone receptor (Homo sapiens) (UniProt P34981); assay: qHTS assay to identify small molecule antagonists of the thyrotropin-releasing hormone receptor (TRHR) signaling pathway (AID 1346877; active = well fitted inhibition curve with a large enough effect in the repeat runs, not every such curve was filed as active; also: series mostly up to about 51 µM)
Chain of Thyrotropin-releasing hormone receptor (Homo sapiens) (P34981 whole entry, looked up): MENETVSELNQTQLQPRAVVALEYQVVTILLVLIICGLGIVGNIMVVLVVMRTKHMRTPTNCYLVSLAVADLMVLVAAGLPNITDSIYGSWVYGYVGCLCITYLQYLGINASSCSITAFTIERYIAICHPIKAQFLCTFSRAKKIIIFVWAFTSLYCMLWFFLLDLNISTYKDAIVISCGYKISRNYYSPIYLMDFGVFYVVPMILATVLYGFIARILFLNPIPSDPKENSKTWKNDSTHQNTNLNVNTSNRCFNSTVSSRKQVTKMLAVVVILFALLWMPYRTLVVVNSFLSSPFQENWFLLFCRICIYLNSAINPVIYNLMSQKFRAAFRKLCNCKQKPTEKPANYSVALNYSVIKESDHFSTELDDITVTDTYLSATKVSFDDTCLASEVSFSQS
Outline: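 HEK293/TRHR cells, 18 h, 37 °C; Ca2+ dye 2 h; cpd 5 min RT; TRH 1 nM final; fluorescence read 3 min, 1 s intervals; 15 concs, triplicate.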

[17] = target: Estrogen receptor (Homo sapiens) (UniProt P03372); assay: qHTS assay to identify small molecule agonists of the estrogen receptor alpha (ER-alpha) signaling pathway in the presence of an antagonist (AID 1259383; calls by dose curve; also: nearly all actives have a fitted effect of over 15% in size; also: potency is read from the fitted curve at half-maximal effect; as to activation: top concentration of the series differs between compounds)
Chain of Estrogen receptor (Homo sapiens) (P03372 whole entry, looked up): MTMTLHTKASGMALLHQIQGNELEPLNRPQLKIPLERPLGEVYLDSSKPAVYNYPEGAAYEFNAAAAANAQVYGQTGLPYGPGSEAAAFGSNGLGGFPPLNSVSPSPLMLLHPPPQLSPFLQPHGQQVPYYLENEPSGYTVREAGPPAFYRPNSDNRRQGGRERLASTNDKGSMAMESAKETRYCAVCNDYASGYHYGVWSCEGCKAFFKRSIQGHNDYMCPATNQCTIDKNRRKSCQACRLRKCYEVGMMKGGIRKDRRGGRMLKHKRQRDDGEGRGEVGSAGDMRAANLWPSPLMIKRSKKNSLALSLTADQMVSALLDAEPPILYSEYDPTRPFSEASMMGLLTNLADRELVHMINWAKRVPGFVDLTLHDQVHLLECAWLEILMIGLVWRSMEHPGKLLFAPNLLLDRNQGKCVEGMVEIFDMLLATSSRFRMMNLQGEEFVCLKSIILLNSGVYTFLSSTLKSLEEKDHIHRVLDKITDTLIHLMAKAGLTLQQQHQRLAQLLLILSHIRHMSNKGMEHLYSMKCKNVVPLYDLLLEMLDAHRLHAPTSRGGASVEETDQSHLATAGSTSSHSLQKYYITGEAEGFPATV
Outline: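 Luciferase luminescence (ONE-Glo, 30min at room temperature) measured in VM7Luc4E2 cells after 22hr compound exposure at 15 concentrations, with 10.0nM ICI-182,780 final present; cells express endogenous ER-alpha and carry four EREs upstream of luciferase.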

[18] = qHTS assay to identify small molecule antagonists of the progesterone receptor (PR) signaling pathway - cell viability counter screen (AID 1346798); also: series mostly up to about 92 µM; nearly all actives have a fitted effect of over 50% in size
Outline: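 Following a 4 hr attachment, PR-UAS-bla HEK293T cells in charcoal-stripped FBS medium were exposed to compounds with R5020 for 16 hr; CellTiter-Glo was added and luminescence read after 30 min at room temperature.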

[19] = qHTS assay to identify small molecule antagonists of the TGF-beta/Smad signaling pathway - cell viability counter screen (AID 1346824); also: nearly all actives have a fitted effect of over 50% in size
Outline: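 SBE-bla HEK 293T cells, incubated overnight, then compound plus 0.25 ng/mL TGF-beta1 (stock added) for 5 hr at 37 C. Viability was read in the same wells by CellTiter-Glo luminescence after 30 min at room temperature.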

[20] = target: Androgen receptor (Homo sapiens) (UniProt P10275); assay: qHTS assay to identify small molecule agonists of the androgen receptor (AR) signaling pathway in the presence of an antagonist (AID 1259381; calls by dose curve; also: nearly all actives have a fitted effect of over 15% in size)
Chain of Androgen receptor (Homo sapiens) (P10275 whole entry, looked up): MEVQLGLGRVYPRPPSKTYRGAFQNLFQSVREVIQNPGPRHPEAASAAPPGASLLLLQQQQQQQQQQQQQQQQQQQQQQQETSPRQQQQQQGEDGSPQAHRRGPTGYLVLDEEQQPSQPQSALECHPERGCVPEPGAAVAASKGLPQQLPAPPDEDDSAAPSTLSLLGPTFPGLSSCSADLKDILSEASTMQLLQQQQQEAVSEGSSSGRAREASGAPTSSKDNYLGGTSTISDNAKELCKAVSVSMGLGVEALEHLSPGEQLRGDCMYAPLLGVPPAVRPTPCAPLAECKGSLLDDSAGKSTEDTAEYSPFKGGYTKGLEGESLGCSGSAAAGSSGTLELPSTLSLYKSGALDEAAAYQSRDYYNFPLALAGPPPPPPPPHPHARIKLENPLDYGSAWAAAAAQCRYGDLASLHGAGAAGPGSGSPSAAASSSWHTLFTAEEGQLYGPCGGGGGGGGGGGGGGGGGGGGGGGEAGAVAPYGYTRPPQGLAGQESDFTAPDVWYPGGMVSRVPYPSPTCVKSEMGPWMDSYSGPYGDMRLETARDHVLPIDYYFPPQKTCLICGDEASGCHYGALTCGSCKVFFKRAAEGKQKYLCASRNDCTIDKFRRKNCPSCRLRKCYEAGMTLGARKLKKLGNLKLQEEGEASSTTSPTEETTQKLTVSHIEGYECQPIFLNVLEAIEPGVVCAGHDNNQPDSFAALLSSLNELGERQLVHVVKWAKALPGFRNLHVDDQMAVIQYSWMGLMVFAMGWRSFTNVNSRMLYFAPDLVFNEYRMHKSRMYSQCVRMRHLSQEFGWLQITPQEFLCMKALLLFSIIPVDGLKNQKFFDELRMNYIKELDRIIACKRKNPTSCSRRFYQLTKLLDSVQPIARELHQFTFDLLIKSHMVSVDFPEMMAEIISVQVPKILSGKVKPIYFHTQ
Outline: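 Luciferase read-out (ONE-Glo, 30min room temperature) in MDA-kb2 MMTV-reporter cells; agonist mode run in presence of AR antagonist nilutamide, 3.0uM final. Compounds tested as 15-point series, 16hr exposure at 37C, 0% CO2.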

Row | Compound | outcome [1] | Potency [2] | Potency [3] | Potency [4] | Potency [5] | Potency [6] | outcome [7] | outcome [8] | outcome [9] | Potency [10] | Potency [11] | Potency [12] | outcome [13] | outcome [14] | outcome [15] | outcome [16] | Potency [17] | outcome [18] | outcome [19] | Potency [20]
1 | N[C@H](Cc1c[nH]c2ccccc12)C(=O)O | inactive | inactive | inactive | inactive | inactive | inactive | inactive | inactive | inactive | inactive | inactive | inactive | inactive | inactive | inactive | inactive |  |  |  | 
2 | O=c1[nH]cnc2[nH]ncc12 | inactive | inactive | inactive | 22.2 µM (active) and inactive | inactive | inactive | inactive |  |  | inactive | inactive | inactive | inactive | inactive | inactive |  | inactive |  |  | 
3 | NCCNCCN | inactive | inactive | inactive | inactive | inactive | inactive | inactive |  |  | inactive | inactive | inactive | inactive | inactive | inactive | inactive |  |  |  | 
4 | CCOC(=O)c1ccc(N)cc1 | inactive | inactive | inactive | inactive | inactive | inactive | inactive | inactive | inactive | inactive | inactive |  | inactive | inactive | inactive |  |  | inactive |  | 
5 | CNC(=S)N(C)C | inactive | inactive | inactive | inactive | inactive | inactive | inactive |  |  | inactive | inactive | inactive | inactive | inactive | inactive |  | inactive | inactive |  | 
6 | c1ccc(Oc2ccccc2)cc1 | inactive | inactive | inactive | inactive | inactive | inactive | inactive | inactive | inactive | inactive | inactive | inactive | inactive | inactive | inactive |  |  | inactive | inactive | 
7 | O=S(=O)(O)c1ccccc1 | inactive | inactive |  |  | inactive | inactive | inactive | inactive | inactive | inactive | inactive | inactive | inactive | inactive | inactive | inactive |  |  | inactive | 
8 | CC(=O)CCC=C(C)C | inactive | inactive |  |  | inactive | inactive | inactive | inactive | inactive | inactive | inactive | inactive | inactive | inactive | inactive | inactive | inactive |  | inactive | 
9 | C=C(C)CNCC | inactive | inactive |  |  | inactive | inactive | inactive |  | inactive | inactive | inactive | inactive | inactive | inactive | inactive |  |  | inactive | inactive | 
10 | CNC(=O)Oc1ccc2c(c1)[C@]1(C)CCN(C)[C@@H]1N2C | inactive | inactive |  |  | inactive | inactive | inactive |  | inactive | inactive | inactive | inactive | inactive | inactive | inactive |  | inactive | inactive | inactive | 
11 | COc1ccc(OC)cc1 | inactive | inactive |  |  | inactive | inactive | inactive |  | inactive | inactive | inactive | inactive | inactive | inactive | inactive | inactive | inactive | inactive |  | 
12 | CCOCC(=O)O | inactive | inactive |  |  | inactive | inactive | inactive |  | inactive | inactive | inactive | inactive | inactive | inactive | inactive |  | inactive | inactive | inactive | 
13 | CC1(C)S[C@@H]2[C@H](NC(=O)COc3ccccc3)C(=O)N2[C@H]1C(=O)O | inactive | inactive |  |  | inactive | inactive | inactive | inactive | inactive | inactive | inactive | inactive | inactive | inactive | inactive |  | inactive | inactive | inactive | 
14 | Nc1nc(N)nc(-c2ccccc2)n1 | inactive |  | inactive | inactive | inactive | inactive | inactive | inactive | inactive | inactive | inactive | inactive | inactive | inactive | inactive | inactive | inactive | inactive |  | 
15 | C=CC(=O)OCCC(=O)O | inactive | inactive |  |  | inactive | inactive | inactive | inactive | inactive | inactive | inactive | inactive | inactive | inactive | inactive |  | inactive | inactive | inactive | 
16 | COC(=O)c1cccnc1 | inactive | inactive |  |  | inactive | inactive | inactive |  | inactive | inactive | inactive | inactive | inactive | inactive | inactive |  |  | inactive | inactive | inactive
17 | CC1(C)NC(=O)NC1=O | inactive | inactive |  |  | inactive | inactive | inactive |  | inactive | inactive |  |  | inactive | inactive | inactive | inactive | inactive |  | inactive | 
18 | CC1(C)CC(N)CC(C)(CN)C1 (configuration not stated) | inactive | inactive |  |  | inactive | inactive | inactive | inactive | inactive | inactive | inactive | inactive | inactive | inactive | inactive |  | 13.9 µM (active) and inactive | inactive | inactive | 
19 | CC(C)=CCl | inactive | inactive |  |  | inactive | inactive | inactive |  | inactive | inactive | inactive | inactive | inactive | inactive | inactive |  | inactive |  |  | 
20 | CC(O)CC(C)(C)O (configuration not stated) | inactive | inactive |  |  | inactive | inactive | inactive |  |  | inactive | inactive | inactive | inactive | inactive | inactive | inactive |  |  | inactive | 
21 | CCO[Si](CCCN)(OCC)OCC | inactive | inactive |  |  | inactive | inactive | inactive | inactive | inactive | inactive | inactive | inactive | inactive | inactive | inactive | inactive | inactive | inactive | inactive | 
22 | O=C(O)c1ccccc1C(=O)O | inactive | inactive |  |  | inactive | inactive | inactive | inactive | inactive | inactive | inactive | inactive | inactive | inactive | inactive |  | inactive | inactive |  | 
